Assay results as given in PubChem BioAssay AID720513 (Broad Institute, 2013).
Screen size: about 2,100 compounds; about 480 (23%) were called active. Another 5% or so got no clear call; they are omitted.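 How the source made its calls: active means fitted curve reaches 40% activation at or below the top valid concentration, in every replicate test; inconclusive means replicate tests disagree on the call; inactive means the rest, including activity in the opposite direction.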 Not all results are given here. Entries with a potency or affinity are not part of this list.

Assay: activators raising PGC1a acetylation in cells, dose response, cell-based, cherry-picked samples, set 6 (AID 720513);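 further: cells made to overexpress flag tagged PGC1a plus GCN5 acetyltransferase by viral infection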
Details: U2OS PGC1a acetylation AlphaLISA, overnight, 0 = neutral, -100 = inhibitor control; series mostly up to 19.5 µM

SMILES | outcome
Cc1ccccc1OCC(=O)OCC(=O)NCc1ccc2c(c1)OCO2 | inactive
CC(=O)Nc1cccc(-c2ccnc3c2CC(C)(C(=O)Nc2ccc4c(c2)OCO4)O3)c1 (centres undefined) | inactive
O=C(CN(Cc1ccc2c(c1)OCO2)C(=O)CNS(=O)(=O)c1ccccc1)NCc1ccco1 | inactive
Cn1c(SC2=CS(=O)(=O)c3ccccc32)nc2ccccc21 | inactive
CCOC(=O)CNC(=O)OC1CCN2Cc3ccccc3N=C12 (centres undefined) | inactive
CN(C)CCNc1oc(COc2ccc(-c3ccccc3)cc2)nc1C#N | inactive
C[C@H](CO)N1C[C@H](C)[C@@H](CN(C)C(=O)c2ccccn2)Oc2ncc(-c3cccc(C#N)c3)cc2C1=O | inactive
Cc1nc(N(CCO)C2CCCCC2)c2nnn(Cc3ccccc3)c2n1 | inactive
C[C@H](NC(=O)C[C@H]1CC[C@@H](NC(=O)C2CC2)[C@H](CO)O1)c1ccccc1 | inactive
C[C@@H]1CCCCO[C@@H](CN(C)C(=O)c2ccncc2)[C@@H](C)CN([C@H](C)CO)C(=O)c2cc(NC(=O)CCCCCC(=O)Nc3ccccc3N)ccc2O1 | inactive
O=C(CSc1nc2cc(Cl)ccc2s1)NCC1CCCO1 (centres undefined) | inactive
COc1ccccc1CNC(=O)C[C@@H]1CC[C@@H]2[C@H](COC[C@H](O)CN2C(=O)Nc2ccc(Cl)cc2)O1 | inactive
CN1CCN(C(=O)C[C@@H]2CC[C@@H]3[C@H](COC[C@H](O)CN3CC3CCCCC3)O2)CC1 | inactive
Cc1ccc(Nc2nc(-c3c(C)nc4ncccn34)cs2)cc1 | inactive
Cc1cnc(NC(=O)c2nn(C)cc2[N+](=O)[O-])s1 | inactive
C[C@@H]1CN([C@H](C)CO)C(=O)c2cc(NC(=O)Nc3ccc(F)cc3)ccc2O[C@@H](C)CCCCO[C@@H]1CN(C)C(=O)NC1CCCCC1 | inactive
CCCc1nc2c(=O)n(C)c(=O)nc-2n(C)n1 | inactive
O=C1/C(=C/c2ccccc2[N+](=O)[O-])COc2ccccc21 | inactive
COc1ccccc1N=C1NC(=O)/C(=C/c2ccc(N(C)C)cc2)S1 | inactive
O=C1C=CCCN1C(=O)/C=C/c1ccccc1Cl | inactive
Cn1nc(C(C)(C)C)cc1NC(=O)C1(C)CCN1C(=O)C1(c2ccccc2)CCCC1 (centres undefined) | inactive
COc1ccc(-c2onc(C)c2-c2ccc(C(=O)OC(C)C)o2)c(O)c1 | inactive
N#Cc1ccc(CCc2ccccc2)[nH]c1=O | inactive
NS(=O)(=O)c1ccc(-c2ccc(/C=C3\C(=O)Nc4cc(Cl)ccc43)o2)cc1 | inactive

SMILES | outcome
O=C(Nc1nc2c(s1)CN(Cc1ccccc1)CC2)c1c(F)cccc1F | inactive
COc1ccc(-c2[nH]ncc2CN(C)C(C)c2ccon2)cc1F (centres undefined) | inactive
COc1cccc(-n2c(-c3cccc(S(=O)(=O)N(C)C)c3)n[nH]c2=S)c1 | inactive
COc1ccc(OC)c(-n2c(-c3ccc(C)cc3)n[nH]c2=S)c1 | inactive
COc1ccc2nc(NCc3cccnc3)sc2c1 | inactive
COc1cccc(Cn2c(NCc3cccnc3)nc3c2c(=O)n(C)c(=O)n3C)c1 | inactive
Cc1ccc(S(=O)(=O)Nc2ccccc2C(=O)NCc2cccnc2)cc1 | inactive
COc1cccc(S(=O)(=O)N[C@H]2CC[C@H](CC(=O)NCc3ccc(F)cc3)O[C@@H]2CO)c1 | inactive
CCC(C)C(NC(=O)C1CCC(C)CC1)C(=O)NCc1cccnc1 (centres undefined) | inactive
CCn1cc(C(=O)NCc2cccnc2)c2cc(OC)c(OC)cc2c1=O | inactive
C[C@H]1CN([C@@H](C)CO)C(=O)c2cc(C3=CCCC3)cnc2O[C@@H]1CN(C)C(=O)c1cccnc1 | inactive
Cc1ccccc1S(=O)(=O)N[C@H]1CC[C@H](CCn2cc(Cc3ccccc3)nn2)O[C@@H]1CO | inactive
COc1ccccc1C#Cc1ccc2c(c1)O[C@@H](CN(C)Cc1cccnc1)[C@H](C)CN([C@@H](C)CO)S2(=O)=O | inactive
CO[C@H]1CN(C)C(=O)c2cc(NS(=O)(=O)c3cn(C)cn3)ccc2OC[C@@H](C)NC[C@H]1C | inactive
CCCCN(c1ccccc1)c1ncnc(N)c1[N+](=O)[O-] | inactive
COC(=O)c1cccc(NC(=O)CSc2nnc(C)n2C)c1 | inactive
COc1ccccc1Nc1nc(NCCC(C)C)nc(N)c1[N+](=O)[O-] | inactive
Cn1nnnc1Sc1ncnc2scc(-c3cccc(S(C)(=O)=O)c3)c12 | inactive
Cc1ccc(C)c(S(=O)(=O)N(C(=O)c2ccncc2)c2ccc(OC(=O)c3ccncc3)cc2)c1 | inactive
C=CCNC(=O)c1cnn(-c2ccccc2)c1-c1ccccc1 | inactive
CO[C@@H]1CN(C)C(=O)c2ccc(NC(C)=O)cc2OC[C@@H](C)N(C(=O)Cc2cccnc2)C[C@@H]1C | inactive
O=C(Cn1ncc(Cl)c(Cl)c1=O)NCC1CCCCC1 | inactive
C[C@@H]1CN([C@H](C)CO)C(=O)Cc2cc(NC(=O)CCC(F)(F)F)ccc2O[C@H]1CN(C)S(C)(=O)=O | inactive
CCOC(=O)C1=C(Nc2ccccc2)OCC1=O | inactive

SMILES | outcome
O=C(NCc1cccnc1)/C(=C/c1ccc(-c2ccc(Cl)cc2)o1)S(=O)(=O)c1ccccc1 | inactive
CC1=CCC2C(=O)N(c3cccc(C(=O)NCc4ccccc4)c3)C(=O)C2C1 (centres undefined) | inactive
Cc1ccc(S(=O)(=O)Nc2cccc3c2O[C@H](CN(C)Cc2ccc(Cl)c(Cl)c2)[C@@H](C)CN([C@@H](C)CO)C3=O)cc1 | inactive
CN(C)c1nc(SCCOC(=O)COc2ccc(Cl)cc2Cl)nc(N(C)C)n1 | inactive
CCCc1cc(=O)oc2cc(C)cc(O)c12 | inactive
CC(=O)Nc1ccc2c(CSc3nncs3)cc(=O)oc2c1 | inactive
COC(=O)[C@]1(Cc2ccccc2)N=C(c2ccc(OCCCO)cc2)O[C@@H]1c1ccccc1CN=[N+]=[N-] | inactive
O=[N+]([O-])c1cc(F)c2cccnc2c1O | inactive
Cc1ccc2[nH]c3ccccc3c(=O)c2c1 | inactive
CCN(CC(=O)Nc1ccccc1C(F)(F)F)C(=O)CCSc1ccc(F)cc1 | inactive
O=C(NCc1cccnc1)/C(=C\c1ccc(-c2ccc(Cl)c(Cl)c2)o1)S(=O)(=O)c1ccccc1 | inactive
O=C(NCc1cccnc1)/C(=C\c1ccc(-c2cccc(Cl)c2)o1)S(=O)(=O)c1ccccc1 | inactive
O=C(CCNNC(=O)c1ccncc1)NCc1ccccc1 | inactive
O=C(NCc1cccnc1)C1CC(=O)N(C2CCCCC2)C1 (centres undefined) | inactive
O=C(Cc1ccccn1)NCC[C@H]1CC[C@@H](NC(=O)Nc2ccc(C(F)(F)F)cc2)[C@@H](CO)O1 | inactive
O=C(NC1=NCCS1)C1CC(=O)N(c2ccccc2)C1 (centres undefined) | inactive
O=C(Nc1cccc2[nH]ncc12)c1ccc(F)cc1 | inactive
O=C(C[C@@H]1CC[C@@H](NC(=O)C2CCC2)[C@H](CO)O1)NCC1CC1 | inactive
CCC(=O)Nc1ccc(C(=O)COC(=O)c2sc(C)nc2C)cc1 | inactive
CC(C)C[C@H]1CNC(=S)N1CC1CCCN1C[C@H](Cc1ccccc1)N1C[C@H](Cc2ccc(O)cc2)N(CC2CCCCCC2)C1=S (some centres undefined) | inactive
CC(N=C1NS(=O)(=O)c2ccccc21)C(=O)NCCCc1ccccc1 (centres undefined) | inactive
CCOc1ccc2nc(NCCNC(=O)Nc3ccccc3)c(C#N)cc2c1 | inactive
Cc1ccccc1OCC(O)CNC1CCC(NCC(O)COc2ccccc2C)CC1 (centres undefined) | inactive
C[C@H](CO)N1C[C@H](C)[C@H](CN(C)C(=O)CN(C)C)Oc2cc(-c3cncnc3)ccc2S1(=O)=O | inactive

SMILES | outcome
CCN1CCN(Cc2ccc(NC(=O)c3cc(NC(=O)c4cncc(-c5ccc(C#N)cc5)c4)cc(OC)c3)cc2C(F)(F)F)CC1 | inactive
COc1ccc(OCCc2nnc(N)s2)cc1 | inactive
CN(NC(=O)c1ccccc1F)c1nc(C(F)(F)F)nc2ccccc12 | inactive
C[C@@H](C(=O)Nc1nc2ccc(F)cc2s1)N1C(=O)C2CC=CCC2C1=O (some centres undefined) | inactive
C[C@@H]1CN([C@H](C)CO)S(=O)(=O)c2ccc(C#CC3CCCC3)cc2O[C@H]1CN(C)C | inactive
O=C(NCC1CC1)Nc1ccccc1F | inactive
C/C=C/c1ccc2c(c1)O[C@@H](CN(C)C(=O)NC(C)C)[C@H](C)CN([C@H](C)CO)S2(=O)=O | inactive
Cc1cccc(-c2ccc(C3[C@@H]4CN(Cc5cccc(F)c5)C[C@H]3N4)cc2)c1 (some centres undefined) | inactive
Fc1ccc(-c2ccc(C3[C@@H]4CN(Cc5ccccc5)C[C@H]3N4)cc2)cc1 (some centres undefined) | inactive
COc1ccc(-c2ccc(C3[C@@H]4CN(Cc5ccccn5)C[C@H]3N4)cc2)cc1 (some centres undefined) | inactive
Fc1cccc(CN2C[C@@H]3N[C@H](C2)C3c2ccc(-c3ccccc3)cc2)c1 (some centres undefined) | inactive
COc1cccc(-c2ccc(C3[C@@H]4CN(Cc5cccc(F)c5)C[C@H]3N4)cc2)c1 (some centres undefined) | inactive
COc1cc(CN2C[C@@H]3N[C@H](C2)C3c2ccc(-c3cccc(OC)c3)cc2)cc(OC)c1 (some centres undefined) | inactive
COc1ccccc1CN1C[C@@H]2N[C@H](C1)C2c1ccc(-c2ccccc2)cc1 (some centres undefined) | inactive
CC1CN(C(=O)COC(=O)[C@@H]2CC(O)CN2S(=O)(=O)c2ccc3c(c2)OCCO3)CC(C)O1 (some centres undefined) | inactive
CCn1c(C)c(C)c2cc(C(=O)NCCN3CCOCC3)ccc21 | inactive
CN1C(C(=O)Nc2ccccn2)=C(O)c2sc(Cl)cc2S1(=O)=O | inactive
CO[C@H]1CN(C)C(=O)c2cc(NS(C)(=O)=O)ccc2OC[C@H](C)N(C(=O)NC(C)C)C[C@H]1C | inactive
C[C@@H]1CN([C@@H](C)CO)S(=O)(=O)c2ccc(C#CC3CCCCC3)cc2O[C@H]1CN(C)Cc1cccnc1 | inactive
CN1CCN2c3ncccc3Cc3ccccc3[C@@H]2C1 | inactive
Fc1ccc(/C=C2\CCCC3=C2Nc2ncnn2C3c2ccc(F)cc2)cc1 (centres undefined) | inactive
CC(C)(C)NS(=O)(=O)c1ccc(CCC(=O)N2CCOCC2)cc1 | inactive
